The results in this text go back to PMC9911399, “Two distinct binding modes provide the RNA-binding protein RbFox with extraordinary sequence specificity”.

Positions count from the first letter of the chain named. The full ranking holds about 16,000 sequences; the median of “ka relative to ugcaugu” is about 0.096, and the highest 2% start at about 0.35. The sample as a whole holds a higher share of the highest values than the screen did.

The chains are these.
B1: UGCUAAU (DNA:RNA)
RNA: GGGAGACCGGAAUUCAGAUUGUCCUGCUAAUUUAAAUCCCGUCGUAGCCACCA
DNA 1: CAATCTGAATTCCGGTCTCCC
DNA 2: TGGTGGCTACGACGGGATT
B2: AGCGUUA (DNA:RNA)
RNA: B1 RNA with U25A, U28G, A29U, A30U, U31A
DNA 1: CAATCTGAATTCCGGTCTCCC
DNA 2: TGGTGGCTACGACGGGATT
B3: GUGCUCG (DNA:RNA)
RNA: GGGAGACCGGAAUUCAGAUUGUCCGUGCUCGUUAAAUCCCGUCGUAGCCACCA
DNA 1: CAATCTGAATTCCGGTCTCCC
DNA 2: TGGTGGCTACGACGGGATT
B4: CUUACCA (DNA:RNA)
RNA: B3 RNA with G25C, G27U, C28A, U29C, G31A
DNA 1: CAATCTGAATTCCGGTCTCCC
DNA 2: TGGTGGCTACGACGGGATT
B5: GAGUGUA (DNA:RNA)
RNA: B3 RNA with U26A, C28U, U29G, C30U, G31A
DNA 1: CAATCTGAATTCCGGTCTCCC
DNA 2: TGGTGGCTACGACGGGATT
B6: CAGCCAU (DNA:RNA)
RNA: B3 RNA with G25C, U26A, U29C, C30A, G31U
DNA 1: CAATCTGAATTCCGGTCTCCC
DNA 2: TGGTGGCTACGACGGGATT
B7: UGUAUCC (DNA:RNA)
RNA: B3 RNA with G25U, U26G, G27U, C28A, G31C
DNA 1: CAATCTGAATTCCGGTCTCCC
DNA 2: TGGTGGCTACGACGGGATT
B8: UGUCCCG (DNA:RNA)
RNA: B3 RNA with G25U, U26G, G27U, U29C
DNA 1: CAATCTGAATTCCGGTCTCCC
DNA 2: TGGTGGCTACGACGGGATT
B9: UGUAUUG (DNA:RNA)
RNA: B3 RNA with G25U, U26G, G27U, C28A, C30U
DNA 1: CAATCTGAATTCCGGTCTCCC
DNA 2: TGGTGGCTACGACGGGATT
B10: UGUAUCG (DNA:RNA)
RNA: B3 RNA with G25U, U26G, G27U, C28A
DNA 1: CAATCTGAATTCCGGTCTCCC
DNA 2: TGGTGGCTACGACGGGATT
B11: UGUUGUA (DNA:RNA)
RNA: B1 RNA with C27U, A29G, A30U, U31A
DNA 1: CAATCTGAATTCCGGTCTCCC
DNA 2: TGGTGGCTACGACGGGATT
B12: UGUAUUA (DNA:RNA)
RNA: B1 RNA with C27U, U28A, A29U, A30U, U31A
DNA 1: CAATCTGAATTCCGGTCTCCC
DNA 2: TGGTGGCTACGACGGGATT
B13: GCUAGGC (DNA:RNA)
RNA: B3 RNA with U26C, G27U, C28A, U29G, C30G, G31C
DNA 1: CAATCTGAATTCCGGTCTCCC
DNA 2: TGGTGGCTACGACGGGATT
B14: UGCACAU (DNA:RNA)
RNA: B1 RNA with U28A, A29C
DNA 1: CAATCTGAATTCCGGTCTCCC
DNA 2: TGGTGGCTACGACGGGATT
B15: GACAGGU (DNA:RNA)
RNA: B1 RNA with U25G, G26A, U28A, A29G, A30G
DNA 1: CAATCTGAATTCCGGTCTCCC
DNA 2: TGGTGGCTACGACGGGATT
B16: AGUUAAU (DNA:RNA)
RNA: B1 RNA with U25A, C27U
DNA 1: CAATCTGAATTCCGGTCTCCC
DNA 2: TGGTGGCTACGACGGGATT
B17: CCUUGUC (DNA:RNA)
RNA: B1 RNA with U25C, G26C, C27U, A29G, A30U, U31C
DNA 1: CAATCTGAATTCCGGTCTCCC
DNA 2: TGGTGGCTACGACGGGATT
B18: UCGCGUG (DNA:RNA)
RNA: B3 RNA with G25U, U26C, U29G, C30U
DNA 1: CAATCTGAATTCCGGTCTCCC
DNA 2: TGGTGGCTACGACGGGATT
B19: UCGUGUC (DNA:RNA)
RNA: B1 RNA with G26C, C27G, A29G, A30U, U31C
DNA 1: CAATCTGAATTCCGGTCTCCC
DNA 2: TGGTGGCTACGACGGGATT
B20: UCGCGUC (DNA:RNA)
RNA: B3 RNA with G25U, U26C, U29G, C30U, G31C
DNA 1: CAATCTGAATTCCGGTCTCCC
DNA 2: TGGTGGCTACGACGGGATT
B21: GUGUGUC (DNA:RNA)
RNA: B3 RNA with C28U, U29G, C30U, G31C
DNA 1: CAATCTGAATTCCGGTCTCCC
DNA 2: TGGTGGCTACGACGGGATT
B22: UUGGGUG (DNA:RNA)
RNA: B3 RNA with G25U, C28G, U29G, C30U
DNA 1: CAATCTGAATTCCGGTCTCCC
DNA 2: TGGTGGCTACGACGGGATT
B23: UUGUCCC (DNA:RNA)
RNA: B3 RNA with G25U, C28U, U29C, G31C
DNA 1: CAATCTGAATTCCGGTCTCCC
DNA 2: TGGTGGCTACGACGGGATT
B24: UUGUGUC (DNA:RNA)
RNA: B3 RNA with G25U, C28U, U29G, C30U, G31C
DNA 1: CAATCTGAATTCCGGTCTCCC
DNA 2: TGGTGGCTACGACGGGATT
B25: UUGGGAA (DNA:RNA)
RNA: B3 RNA with G25U, C28G, U29G, C30A, G31A
DNA 1: CAATCTGAATTCCGGTCTCCC
DNA 2: TGGTGGCTACGACGGGATT
B26: UUGUGUG (DNA:RNA)
RNA: B3 RNA with G25U, C28U, U29G, C30U
DNA 1: CAATCTGAATTCCGGTCTCCC
DNA 2: TGGTGGCTACGACGGGATT
B27: UUGGGGG (DNA:RNA)
RNA: B3 RNA with G25U, C28G, U29G, C30G
DNA 1: CAATCTGAATTCCGGTCTCCC
DNA 2: TGGTGGCTACGACGGGATT
B28: CUUGUCC (DNA:RNA)
RNA: B3 RNA with G25C, G27U, C28G, G31C
DNA 1: CAATCTGAATTCCGGTCTCCC
DNA 2: TGGTGGCTACGACGGGATT
B29: AUGACGA (DNA:RNA)
RNA: B3 RNA with G25A, C28A, U29C, C30G, G31A
DNA 1: CAATCTGAATTCCGGTCTCCC
DNA 2: TGGTGGCTACGACGGGATT
B30: UACCUCG (DNA:RNA)
RNA: B3 RNA with G25U, U26A, G27C
DNA 1: CAATCTGAATTCCGGTCTCCC
DNA 2: TGGTGGCTACGACGGGATT
B31: UUUCACA (DNA:RNA)
RNA: B3 RNA with G25U, G27U, U29A, G31A
DNA 1: CAATCTGAATTCCGGTCTCCC
DNA 2: TGGTGGCTACGACGGGATT

This assay has as its target T1, RBFOX1 RRM RbFoxmut (Fox-RRM*) (Homo sapiens, UniProt Q9NWB1 109-208, R118D;E147R;N151S;E152T).
T1 sequence: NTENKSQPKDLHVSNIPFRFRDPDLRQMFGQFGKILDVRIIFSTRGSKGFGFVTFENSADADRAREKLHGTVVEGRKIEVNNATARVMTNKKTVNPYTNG
Description: EMSA; HiTS-Eq, 1 nM pool, 10 min; buffer printed only for the single-RNA assays: 10 mM Tris pH 7.5, 150 mM NaCl, 3.4 mM EDTA, 0.001% NP-40, 30 C. To be noted: tags: His6 N-terminal (pET28a); label: 5' 32P. The gist of the method: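 Relative association constants, normalised to the cognate motif, were derived by comparing read counts of each RNA species with those of the control reaction. The RNA sequenced was the free fraction, separated by 8% native PAGE after a 10 min equilibration in 50 µL of 1 nM 5′-radiolabelled RNA (7 randomized nucleotides) with increasing concentrations of purified wild-type or mutant RbFox RRM.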
Turning to B1, the binding signal was 0.0977 KA relative to UGCAUGU. Consider B2, for which the binding signal was 0.113 KA relative to UGCAUGU.

On to B3, for which the binding signal was 0.226 KA relative to UGCAUGU. In the case of B4 it was 0.0834 KA relative to UGCAUGU. Turning to B5, the binding signal was 0.258 KA relative to UGCAUGU. In the case of B6 it was 0.0919 KA relative to UGCAUGU; in that of B7, 0.15 KA relative to UGCAUGU; in that of B8, 0.096 KA relative to UGCAUGU. With B9 the figure was 0.691 KA relative to UGCAUGU. For B10, the binding signal is 0.648 KA relative to UGCAUGU. In the case of B11 it was 0.307 KA relative to UGCAUGU; in that of B12, 0.175 KA relative to UGCAUGU; in that of B13, 0.0891 KA relative to UGCAUGU. With B14, the binding signal was 0.0893 KA relative to UGCAUGU. With B15 the figure was 0.0716 KA relative to UGCAUGU; with B16, 0.0918 KA relative to UGCAUGU.

With B17, the binding signal is 0.226 KA relative to UGCAUGU. In the case of B18 it was 0.153 KA relative to UGCAUGU. In the case of B19, the binding signal was 0.359 KA relative to UGCAUGU.

For B20, the binding signal was 0.145 KA relative to UGCAUGU. With B21 the figure was 0.329 KA relative to UGCAUGU. Regarding B22, the binding signal was 0.373 KA relative to UGCAUGU.

As for B23, the binding signal is 0.0731 KA relative to UGCAUGU. With B24 the figure was 0.357 KA relative to UGCAUGU; with B25, 0.14 KA relative to UGCAUGU. Take B26: the binding signal is 0.491 KA relative to UGCAUGU. With B27 the figure was 0.0724 KA relative to UGCAUGU; with B28, 0.107 KA relative to UGCAUGU; with B29, 0.0609 KA relative to UGCAUGU.

On to B30, for which the binding signal is 0.107 KA relative to UGCAUGU. With B31 the figure was 0.0896 KA relative to UGCAUGU.
